Laboratory results taken from paper PMC5540273 (PLoS ONE, 2017).

system: SYK; conditions: concentration: 1 μM, replicates: in singlicate; n = 1
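Also: KINOMEscan kinase panel screen.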

| SMILES | %Inh |
| --- | --- |
| COC(=O)c1c(-c2ccccc2)c2cc(Cl)ccc2c(=O)n1Cc1ccc(S(C)(=O)=O)cc1 | 3% |
| FC(F)(F)c1ccc(-c2cc(-c3c[nH]nc3-c3ccccn3)ccn2)cc1 [GW599550] | 44% |
| COc1ccc(NC(=O)c2ccc(-c3cc(-c4nnc(C)o4)ccc3C)cc2)cc1 [GW595885] | 27% |
| Cl.Cl.c1ccc(-c2cc3ccncc3cc2OC2CCNCC2)cc1 [GSK1122999] | 19% |
| CS(=O)(=O)CCNCc1nc(-c2ccc3ncnc(Nc4ccc(OCc5cccc(F)c5)c(Cl)c4)c3c2)cs1.Cl [GW583340] | 18% |
| Cn1ccc2ncnc(Oc3ccc(NC(=O)Nc4cccnc4)c(Cl)c3)c21 | 0% |
| Fc1cccc(COc2ccc(Nc3ncnc4sc(-c5ccc[nH]5)cc34)cc2Cl)c1 [GW707818] | 13% |
| Cl.Cn1ccc(-c2cccc(Nc3ccnc4cc(-c5nccs5)ccc34)c2)n1 [GW525701] | 0% |
| CS(=O)(=O)CCNCc1ccc(-c2ccc3ncnc(Nc4ccc(OCc5ccccc5)c(Cl)c4)c3c2)o1.Cl [GW574783] | 0% |
| COc1ccc(Nc2nccc(N3CCC(NC(=O)Nc4ccc5c(c4)OCO5)C3)n2)cc1 (stereo not shown) [GSK1379745] | 40% |
| Fc1cccc(COc2ccc(Nc3ncnc4nn5ccccc5c34)cc2Cl)c1 [GW689066] | 26% |
| Cc1ccc(O)cc1Nc1cc(C(F)(F)F)nc2ccc(-c3ccncc3)cc12 [GW630823] | 8% |
| Cl.Fc1ccccc1COc1ccc(Nc2ncnc3ccc(-c4nnc(C(F)(F)F)o4)cc23)cc1Cl [GW424170] | 0% |
| Clc1ccc(-c2cc(-c3c[nH]nc3-c3ccccn3)ccn2)cc1 [GW681251] | 22% |
| C[C@H]1CC[C@@H](C(=O)Nc2ccccc2)CN1c1cc(-c2ccc3c(N)n[nH]c3c2)nc(N)n1 [GSK2283293] | 4% |
| Oc1ccc2ncnc(Nc3ccc(OCc4ccccc4)cc3)c2c1 [GI262866] | 14% |
| N#Cc1ccc(Oc2ccc(Nc3ncnc4cc[nH]c34)cc2Cl)cc1 | 13% |
| CC(C)(C)c1ccc(-n2cnc3c(N)ncnc32)cc1 [SKF-97263] | 0% |
| Cc1ccc(C)c(NC(=O)NCCNc2ccnc(Nc3ccc(F)cc3)n2)c1 [GSK1379878] | 17% |
| CCn1c(-c2ccncc2)nc2cnccc21 [SB-735216] | 15% |
| COc1ccc(NC(=O)Nc2ccc(C)c(-c3ccc(C(=O)Nc4ccncc4)cc3)c2)cc1 [GSK1398475] | 0% |
| Clc1cc(Nc2ncnc3cc[nH]c23)ccc1OCc1ccccn1 | 8% |

system: SgK110; conditions: concentration: 1 μM, replicates: in singlicate; n = 1

| SMILES | %Inh |
| --- | --- |
| CN1CCC(n2cnc(-c3ccc(F)cc3)c2-c2ccnc(NC3CCNCC3)n2)CC1 [SB-229482] | 0% |
| COc1cc2ncnc(Nc3ccc(OCc4ccccc4Br)c(Cl)c3)c2cc1OC.Cl [GI261590] | 0% |
| CC(=O)Nc1n[nH]c2ncc(-c3ccccc3)cc12 [SB-548492] | 3% |
| CNc1nccc(-c2c(-c3ccc(F)cc3)ncn2C2CCN(C)CC2)n1 [SB-222903] | 36% |
| O=C(Nc1ccccc1F)NC1CCN(c2ccnc(Nc3ccc(F)cc3)n2)C1 (stereo not shown) [GSK1379722] | 0% |
| O=C(NCCCN1CCCC1=O)c1cnc(NCc2cc(Cl)ccc2Cl)nc1NC1CCNCC1 | 5% |
| O=c1cc(N2CCOCC2)nc2n(Cc3cccc(Cl)c3)ccn12 [GSK2296823] | 0% |
| Nc1n[nH]c2nnc(-c3ccccc3)cc12 [SB-517389] | 0% |
| O=C(Nc1n[nH]c2nc(-c3ccco3)c(Br)cc12)c1ccc(CN2CCCC2)cc1.O=C(O)[C@H](O)[C@@H](O)C(=O)O [SB-742352] | 50% |
| Nc1nc(-c2cccnc2)c(-c2ccnc3ccccc23)s1 [GW684083] | 48% |
| c1ccc(-c2ccc3c(-c4ccnc(Nc5ccc6c(c5)OCCO6)n4)cnn3n2)cc1 [GW818941] | 0% |
| Nc1nc(-c2ccc3c(N)n[nH]c3c2)cc(N2CCC[C@@H](C(=O)Nc3ccccc3)C2)n1.O=C(O)C(F)(F)F.O=C(O)C(F)(F)F [GSK2288359] | 0% |
| COC(=O)c1cccc(NC(=O)NCCNc2ccnc(Nc3ccc(F)cc3)n2)c1 [GSK1379883] | 0% |
| COC(=O)c1c(-c2ccccc2)c2cc(Cl)ccc2c(=O)n1Cc1ccc(S(C)(=O)=O)cc1 | 46% |
| FC(F)(F)c1ccc(-c2cc(-c3c[nH]nc3-c3ccccn3)ccn2)cc1 [GW599550] | 0% |
| COc1ccc(NC(=O)c2ccc(-c3cc(-c4nnc(C)o4)ccc3C)cc2)cc1 [GW595885] | 13% |
| COc1ccc(-c2nc3n(c2-c2ccncc2)CCC3)cc1 [SKF-104493] | 0% |
| Cl.Cl.c1ccc(-c2cc3ccncc3cc2OC2CCNCC2)cc1 [GSK1122999] | 0% |

| SMILES | %Inh |
| --- | --- |
| CS(=O)(=O)CCNCc1nc(-c2ccc3ncnc(Nc4ccc(OCc5cccc(F)c5)c(Cl)c4)c3c2)cs1.Cl [GW583340] | 0% |
| Cn1ccc2ncnc(Oc3ccc(NC(=O)Nc4cccnc4)c(Cl)c3)c21 | 49% |
| Fc1cccc(COc2ccc(Nc3ncnc4sc(-c5ccc[nH]5)cc34)cc2Cl)c1 [GW707818] | 0% |
| Cl.Cn1ccc(-c2cccc(Nc3ccnc4cc(-c5nccs5)ccc34)c2)n1 [GW525701] | 19% |
| CS(=O)(=O)CCNCc1ccc(-c2ccc3ncnc(Nc4ccc(OCc5ccccc5)c(Cl)c4)c3c2)o1.Cl [GW574783] | 0% |
| COc1ccc(Nc2nccc(N3CCC(NC(=O)Nc4ccc5c(c4)OCO5)C3)n2)cc1 (stereo not shown) [GSK1379745] | 2% |
| Fc1cccc(COc2ccc(Nc3ncnc4nn5ccccc5c34)cc2Cl)c1 [GW689066] | 0% |
| Cc1ccc(O)cc1Nc1cc(C(F)(F)F)nc2ccc(-c3ccncc3)cc12 [GW630823] | 0% |
| Cl.Fc1ccccc1COc1ccc(Nc2ncnc3ccc(-c4nnc(C(F)(F)F)o4)cc23)cc1Cl [GW424170] | 0% |
| Clc1ccc(-c2cc(-c3c[nH]nc3-c3ccccn3)ccn2)cc1 [GW681251] | 0% |
| C[C@H]1CC[C@@H](C(=O)Nc2ccccc2)CN1c1cc(-c2ccc3c(N)n[nH]c3c2)nc(N)n1 [GSK2283293] | 0% |
| Oc1ccc2ncnc(Nc3ccc(OCc4ccccc4)cc3)c2c1 [GI262866] | 0% |
| N#Cc1ccc(Oc2ccc(Nc3ncnc4cc[nH]c34)cc2Cl)cc1 | 0% |
| CC(C)(C)c1ccc(-n2cnc3c(N)ncnc32)cc1 [SKF-97263] | 0% |
| Cc1ccc(C)c(NC(=O)NCCNc2ccnc(Nc3ccc(F)cc3)n2)c1 [GSK1379878] | 0% |
| CCn1c(-c2ccncc2)nc2cnccc21 [SB-735216] | 0% |
| COc1ccc(NC(=O)Nc2ccc(C)c(-c3ccc(C(=O)Nc4ccncc4)cc3)c2)cc1 [GSK1398475] | 0% |
| Clc1cc(Nc2ncnc3cc[nH]c23)ccc1OCc1ccccn1 | 0% |
